Data: PubChem BioAssay

system: Lefty1; test: Lefty1 protein binding to printed compounds – biochemical, small-molecule microarray, 635/667 nm fluorescence, primary screen (AID 1139); conditions: fluorescence 635/667, higher = more signal

Row | SMILES | composite z-score
1 | CC(=O)Nc1cc(Br)ccc1C(=O)O | -0.0658
2 | Cc1ccccc1C(O)C1C=CC2C(=O)N(C)C(=O)C2N1N1CCCCC1 (configuration not stated) | 0.0198
3 | [N-]=[N+]=NCc1ccccc1[C@@H]1OC(c2ccc(OCCCO)cc2)=N[C@]1(Cc1ccccc1)C(=O)N1CCCCC1 | -0.0101
4 | COCC(=C=CC[C@H](O)c1ccc(OCCO)cc1)C[C@H](O)c1cc(Cl)cc(Cl)c1O | 1.47
5 | COC(=O)[C@@]1(Cc2ccc(OC)cc2)[C@H]2c3cc(C(=O)N4CCCC4)n(Cc4ccccn4)c3C[C@H]2CN1C(=O)c1ccccc1 | -0.467
6 | COc1ccc([Si](C)(C)[C@@H]2[C@@H](CCn3cc([C@H](O)c4ccccc4)nn3)O[C@]3(C(=O)N(Cc4ccc(N5C(=O)c6cccc7cccc5c67)cc4)c4ccccc43)[C@H]2C)cc1 | -0.236
7 | O=C1O[C@@H](c2ccccc2)[C@@H](c2ccccc2)N2[C@@H](c3ccc(O)cc3)[C@]3(C(=O)Nc4ccc(C#CC5(O)CCCCCC5)cc43)[C@@H](C(=O)N3CCCCCCC3)[C@H]12 | 1.68
8 | O=C1[C@]2(CO)C=C(Br)[C@@H](C[C@@H]2c2ccccc2)[C@@]12CO2 | 0.748
9 | COCCOC(=O)N1C(=O)[C@@]2(c3cc(C#CCCO)ccc31)[C@H](c1ccccc1OCCO)N1[C@H](c3ccccc3)[C@H](c3ccccc3)OC(=O)[C@H]1[C@@H]2C(=O)N1CCN(c2ncccn2)CC1 | 1.38
10 | CC=CC(O)C1C=CC2C(=O)N(c3ccccc3)C(=O)C2N1Nc1ccc(C(C)C)cc1 (configuration not stated) | 0.0518
11 | CC(c1ccccc1)C(O)C1C=CC2C(=O)NC(=O)C2N1Nc1ccccn1 (configuration not stated) | 0.335
12 | C=CCC(OC(C)=O)[C@@H]1[C@@H](N(Cc2ccc(-c3cccc(C(F)(F)F)c3)o2)C(=O)c2ccc(C)cc2)c2cc(OCCCO)ccc2N1C(=O)c1ccc(-c2ccccc2)cc1 (some centres not stated) | 0.899
13 | COc1ccc([Si](C)(C)[C@@H]2[C@@H](CC(=O)N3CCC[C@H]3CO)O[C@]3(C(=O)N(C)c4c(Br)cc(C)cc43)[C@H]2C)cc1 | 1.19
14 | O=C1O[C@H](c2ccccc2)[C@H](c2ccccc2)N2[C@H]1[C@@H](C(=O)O)[C@]1(C(=O)Nc3ccc(C#CC4=CCCCC4)cc31)[C@H]2c1ccc(OCCO)cc1 | 1.28
15 | CCCNC(=O)[C@@]1(c2ccc([N+](=O)[O-])cc2)CC(=O)N(CC23CC4CC(CC(C4)C2)C3)[C@@H]1c1ccc(CO)cc1 | -0.197
16 | CC(C)C[C@@H]1NC(=O)[C@H]2C[C@@H](C(=O)NCCCCCCNC(=O)CS)[C@@H](c3cccc(OCCO)c3)N2C1=O | 1.57
17 | Cc1cc(C)c(C(O)C2C=CC3C(=O)N(C)C(=O)C3N2Nc2ccccc2)c(C)c1 (configuration not stated) | -0.765
18 | O=C1OCCC=C[C@H]2OC34C=CCN(Cc5ccccc5)C(=O)[C@H]3N(CCCO)C(=O)[C@@H]4C12 (some centres not stated) | 0.181
19 | COCCOC(=O)N1C(=O)[C@@]2(c3cc(C#CCC(C(=O)OC)C(=O)OC)ccc31)[C@H](c1ccc(O)cc1)N1[C@H](c3ccccc3)[C@H](c3ccccc3)OC(=O)[C@H]1[C@@H]2C(N)=O | 0.366
20 | COCCOC(=O)N1C(=O)[C@@]2(c3cc(C#CCC(C(=O)OC)C(=O)OC)ccc31)[C@H](c1ccccc1OCCO)N1[C@H](c3ccccc3)[C@H](c3ccccc3)OC(=O)[C@H]1[C@@H]2C(N)=O | 0.714
21 | C=CCNC(=O)[C@H]1[C@@H]2C(=O)O[C@@H](c3ccccc3)[C@@H](c3ccccc3)N2[C@@H](c2ccc(O)cc2)[C@]12C(=O)N(C(=O)OCCOC)c1ccc(C#CCCO)cc12 | -0.0874
22 | CC(C)CNC(=O)[C@@H]1c2ccccc2C(=O)N(Cc2cc(C(F)(F)F)cc(C(F)(F)F)c2)[C@H]1c1ccc(CO)cc1 | -0.851
23 | O=C(CS)NCCCCCCNC(=O)[C@@H]1C[C@@H]2C(=O)N3CCC[C@H]3C(=O)N2[C@@H]1c1ccc(O)cc1 | -0.686
24 | CCCCCCc1nc(CCCc2cc3c(c(CCCCCC)n2)[Si](C(C)C)(C(C)C)OC3)cc2c1[Si](C(C)C)(C(C)C)OC2 | 0.0479
25 | O=C1O[C@H](c2ccccc2)[C@H](c2ccccc2)N2[C@H]1[C@@H](C(=O)NC[C@H](O)c1ccccc1)[C@]1(C(=O)Nc3ccc(C#CCCO)cc31)[C@H]2c1ccc(O)cc1 | -0.929
26 | C=C[C@@H](COC(C)=O)N(Cc1ccccc1[N+](=O)[O-])S(=O)(=O)c1ccc(Br)cc1 | 0.929
27 | O=C1N(CCS(=O)(=O)c2ccccc2)Cc2ccccc2C[C@]12N=C(c1ccc(OCCCO)cc1)O[C@@H]2c1ccccc1 | 0.557
